# Data published in ChEMBL document CHEMBL1157539, “Thousands of chemical starting points for antimalarial lead identification” (Nature, 2010).
# Assays:
# Assay type in all cases: functional
# Plasmodium falciparum [1] = assay: GSK_TCMDC: Inhibition of Plasmodium falciparum 3D7 in whole red blood cells, using parasite LDH activity as an index of growth. Test compounds present at 2uM
# Plasmodium falciparum [2] = assay: GSK_TCMDC: Inhibition of Plasmodium falciparum Dd2 in whole red blood cells, using parasite LDH activity as an index of growth. Test compounds present at 2uM
# HepG2 = assay: GSK_TCMDC: Percent inhibition of human HepG2 cell line. Test compounds present at 10uM.
SMILES,Inhibition (Plasmodium falciparum [1]) [%],Inhibition (Plasmodium falciparum [2]) [%],Inhibition (HepG2) [%]
COc1ccc(CN2CCC(NCc3cccc(-n4ccnc4)c3)CC2)cc1.O=C(O)C(F)(F)F,100,93,10
O=C(Nc1ccc(-c2ccccc2)cc1)Nc1cccc(Cn2cnc(N3CCCNCC3)cc2=O)c1.O=C(O)C(F)(F)F,88,13,8
O=[N+]([O-])c1cccc(Nc2nccc(-c3cnn4ncccc34)n2)c1,87,74,33
CCc1cc(OC)ccc1C1CCN(CCCCNC(=O)c2ccc(NC(=O)c3ccc(Cl)cc3)cc2)CC1.Cl,95,61,23
Cc1cc(=NN=Cc2ccccc2F)c2cccc(C)c2[nH]1,100,14,7
O=C(NCc1ccc(Cl)cc1)c1ccc(CN2CCCN(Cc3cccc(O)c3)CC2)cc1.O=C(O)C(F)(F)F,82,12,25
Cn1cnc(CCNC(=O)c2ccc(-c3cccc(-c4nc5cc(F)ccc5[nH]4)c3)cc2)c1,100,24,23
Cc1cc(Nc2ccnc(-c3ccc(Cl)cc3)n2)ccn1,94,23,6
O=C(NC1CCN(Cc2ccccc2O)C1)c1ccc(Cl)c(Cl)c1.O=C(O)C(F)(F)F (stereo not drawn),92,62,0
O=C(Nc1ccc(Br)cc1)N(CCN1CCOCC1)CC(O)COc1ccc(Cl)c(F)c1.O=C(O)C(F)(F)F (stereo not drawn),98,30,3
Cn1c(=O)c2nc(-c3ccc(Cl)cc3)nnc2n(CCCC#N)c1=O,99,98,6
